Compounds without any hit were thinned out: in the full panel of roughly 83,000, 20% have a hit.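 96-well plates, one dose, 48 hours. Percent growth reported; active if below 10.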 Unmarked numbers belong to inactive results. Activity calls are given as the source filed them.
Key:
Experiment in all cases: NCI-60 one-dose screen, 48 h (100 = growth as untreated, 0 = no growth, -100 = all killed)
Conditions in all cases: 10 µM
K-562 leukemia = tested on: K-562 leukemia
MALME-3M melanoma = tested on: MALME-3M melanoma
MDA-MB-231 breast = tested on: MDA-MB-231 breast
RXF 393 renal = tested on: RXF 393 renal
SF-268 CNS = tested on: SF-268 CNS
SF-295 CNS = tested on: SF-295 CNS
SF-539 CNS = tested on: SF-539 CNS
UACC-257 melanoma = tested on: UACC-257 melanoma
M14 melanoma = tested on: M14 melanoma
HCT-15 colon = tested on: HCT-15 colon
SNB-75 CNS = tested on: SNB-75 CNS
SNB-19 CNS = tested on: SNB-19 CNS
PC-3 prostate = tested on: PC-3 prostate
SK-MEL-5 melanoma = tested on: SK-MEL-5 melanoma
UACC-62 melanoma = tested on: UACC-62 melanoma
LOX IMVI melanoma = tested on: LOX IMVI melanoma
SK-MEL-2 melanoma = tested on: SK-MEL-2 melanoma
U251 CNS = tested on: U251 CNS
SK-MEL-28 melanoma = tested on: SK-MEL-28 melanoma
HT29 colon = tested on: HT29 colon

Structure (SMILES)	growth (K-562 leukemia)	growth (MALME-3M melanoma) [%]	growth (MDA-MB-231 breast) [%]	growth (RXF 393 renal)	growth (SF-268 CNS) [%]	growth (SF-295 CNS)	growth (SF-539 CNS)	growth (UACC-257 melanoma) [%]	growth (M14 melanoma)	growth (HCT-15 colon) [%]	growth (SNB-75 CNS) [%]	growth (SNB-19 CNS) [%]	growth (PC-3 prostate) [%]	growth (SK-MEL-5 melanoma)	growth (UACC-62 melanoma) [%]	growth (LOX IMVI melanoma) [%]	growth (SK-MEL-2 melanoma) [%]	growth (U251 CNS)	growth (SK-MEL-28 melanoma) [%]	growth (HT29 colon)
CCCC1(CC(=O)O)OCCc2c1[nH]c1ccccc21 (stereo unspecified)	156%	98.8	103	100%	103	102%	112%	103	112%	107	65.8	128	91.7	100%	93.2	108	114			
Clc1ccc(Sc2nc(NC3CC3)nc(Sc3ccc(Cl)cc3)n2)cc1	75.2%	80.7	81.1	79.1%	79.3	67.4%	95%	89.6	86.2%		92	105	46.8	87.9%	82.2	91.3		80%	87.5	
CCN(CC)Cc1cc(Nc2ccnc3cc(Cl)ccc23)ccc1OC	45.1%	110	55.7	64.2%	96.6	91%	62.7%	94.4	7.19% (active)	56.4	86.8	94.1	66.7	91.6%	104	47.7	116	82%	108	
Cc1c(Cl)cccc1NC(=O)c1sc2nc3c(cc2c1N)C(=O)CCC3	7.09% (active)	40.1	12.6	-16.4% (active)	37.4	-8.15% (active)	-40.7% (active)	48.1	3.72% (active)		27	45.4	21.4	9.76% (active)	34.5	33.3	18	7.51% (active)	43.7	3.09% (active)
CCOC(=O)C(CSC(c1ccccc1)(c1ccccc1)c1ccccc1)NC(=O)C(CSC(c1ccccc1)(c1ccccc1)c1ccccc1)NC(c1ccccc1)(c1ccccc1)c1ccccc1 (stereo unspecified)	112%	108	108	97.4%	110	86.7%	112%	88.8	111%		86.8	107	102	98.6%	113	99.6	115	97.3%	99.8	113%
COc1cccc(C(=O)Nc2ccc(CN3CCc4nc5cc(OC)c(OC)cc5cc43)cc2)c1	24.5%	51.8	48	48.7%	47	65.7%	66.5%	35.9	38.1%		49.2	69.7	21.7	50.1%	67.3	31.3		33.9%	73.2	16.2%
Cc1cccc(C)c1NC(=O)c1sc2nc3c(cc2c1N)C(=O)CCC3	64%	74.7	79	94.4%	103	49.9%	101%	73.7	87.3%	60.3	82.6	66.5	70.2	57.7%	67.4	91.3	69.7	85.6%	81.3	
CN(CCc1ccccn1)c1ccccc1	95.2%	168	105	120%	124	116%	94.1%	99.7	100%	89.8	92	102	101	103%	98	102	101		101	
